Consider 35 compounds from ChEMBL document CHEMBL4513149, “CO-ADD screening of MMV (CH) - MMV compounds” (2021).

Results with a measured potency or affinity are listed apart.

This assay concerns Cryptococcus neoformans. The following applies: Concentration 20 uM; ASSAY_TEST Inhibition of Fungal Growth; detection method Resazurin; Absorption (OD600-OD570); plate type 384well; NBS; CORNING #3640.
In the case of `C[C@H](c1ccc2c(c1)CCCC2)N(C)c1ncc2c(N)nc(N)nc2n1`, the Inhibition is -9.74%.

Take `CC(C)(CN)c1nc(-c2ccc(Cl)c(O)c2)c(-c2ccnc(N)n2)[nH]1.O=C(O)C(F)(F)F.O=C(O)C(F)(F)F`: the Inhibition is on record as -6.49%.

On to `Cc1ncc(-c2ccnc(Nc3ccc(S(C)(=O)=O)cc3)n2)n1C(C)C` [AZD-5438], for which the Inhibition was -6.72%.

On to `NC(=O)c1cc(-c2ccsc2)ccc1OCCOc1ccccc1`, for which the Inhibition is given as -0.49%.

In the case of `Cc1noc(C)c1COc1cccc(C(=O)N=c2[nH]cccc2C)c1`, the Inhibition is -9.25%.

`CCc1ccc(C(NCc2nc(N)nc(N(C)C)n2)C(C)C)cc1` (stereo not given): the Inhibition is on record as -4.27%.

For `Cc1nc(-c2ccccn2)nc(NCCc2ccc(S(C)(=O)=O)cc2)c1Cl`, the Inhibition came out at 2.36%.

Take `O=C(OCc1ccccc1)N1CCC(c2cc(-c3ccncc3)c(-c3ccc(F)cc3)[nH]2)CC1`: the Inhibition is on record as -11.48%.

For the compound `COc1ccccc1CNC(=O)c1cc(C2CC2)nc2c1cnn2C(C)C`, the Inhibition is on record as -9.25%.

In the case of `CCOC(=O)c1noc(N)c1-c1ccccc1`, the Inhibition was -9.75%.

`Cl.O=C(Nc1ccc(N2CCNCC2)nc1)c1oc(-c2ccccc2)nc1C(F)(F)F`: the Inhibition was -3.82%.

`Cc1nn(C(=O)Nc2cccc(C(F)(F)F)c2)c(C)c1Sc1ncccn1`: the Inhibition is listed as -2.75%.

Take `CCOC(=O)c1cc(-c2csc(Nc3c(C)cc(C)cc3C)n2)on1`: the Inhibition was -12.46%.

`CC(Oc1ccccc1)C(=O)Nc1nc(-c2ccccn2)cs1` (stereo not given): the Inhibition is on record as -5.96%.

As for `Cc1ccc(-c2nc(CN(Cc3ccccn3)C(C)C)cs2)o1`, the Inhibition is listed as -5.74%.

As for `FC(F)(F)c1cc(NCCc2ccccc2)nc(-c2ccccn2)n1`, the Inhibition was -6.05%.

For the compound `CNC(=O)C1Cc2c([nH]c3cc(Cl)ccc23)C2(CCN(CCc3ccccc3)CC2)N1` (stereo not given), the Inhibition is -13.49%.

Regarding `CC(C)(C)n1nc(Cc2cccc3ccccc23)c2c(N)ncnc21`, the Inhibition was -9.17%.

Turning to `CC(=O)Nc1ccc(NC(=O)c2cc(-c3cc(Cl)ccc3O)n[nH]2)cc1`, the Inhibition is reported as 0.66%.

As for `CC(C)C(NC(=O)Cc1cccc2ccccc12)C(=O)Nc1cccc(C#N)c1` (stereo not given), the Inhibition is on record as -4.4%.

`O=C(Nc1ccnc(-c2cccnc2)n1)c1cc(C(F)(F)F)cc(C(F)(F)F)c1`: the Inhibition is listed as -5.46%.

With `O=C(NCc1ccco1)N1CCN(Cc2ccc(Cl)s2)CC1`, the Inhibition was -2.89%.

As for `OCc1ccc(-c2cncc(Nc3cccc(Cl)c3)c2)cc1`, the Inhibition is -14.16%.

For `CCS(=O)(=O)N(Cc1ccco1)Cc1cc2ccc(C)cc2nc1O`, the Inhibition was -6.36%.

Regarding `CCCS(=O)(=O)N1CCC(CO)(Cc2ccccc2C(F)(F)F)CC1`, the Inhibition is -2.93%.

On to `CNC(=O)c1cc(S(=O)(=O)N2CCN(c3ccccn3)CC2)cs1`, for which the Inhibition is on record as -8.81%.

With `Nc1ncc(-c2cn[nH]c2)cc1-c1nc2cc(Cl)cnc2[nH]1`, the Inhibition is recorded as -3.87%.

For the compound `CC1=NN(c2nc3ccccc3s2)C(=O)C1Cc1cccc2ccccc12` (stereo not given), the Inhibition is -5.86%.

With `O=C(NC1CCCCC1)N1CCN(Cc2ccc3c(c2)OCO3)CC1`, the Inhibition is given as -16.64%.

Turning to `O=C(N[C@H](Cc1ccccc1)C(=O)Nc1ccccc1N1CCOCC1)c1cccs1`, the Inhibition is on record as -4.85%.

As to `O=C(NC1CC1)c1ccc(N2CCOc3ccc(Cl)cc32)s1`, the Inhibition stood at 31.76%.

Consider `CC1CCCCN1C(=O)NCCc1coc(-c2ccc(F)cc2)n1` (stereo not given), for which the Inhibition is on record as -14.62%.

With `CCCCc1ccc(NC(=O)Nc2ccc(O[C@H]3CCCC[C@@H]3N(C)c3ccccc3)c(F)c2)cc1`, the Inhibition is given as -1.2%.

As to `COc1cccc(OC)c1C(=O)Nc1ccc(Cl)c(-c2nc3ccccc3s2)c1`, the Inhibition is -8.77%.

For `CC(C)(C)c1cc(C(=O)Nc2cccnc2)cc(C(=O)Nc2cccnc2)c1`, the Inhibition is recorded as -7.29%.
